ATXN2 expr inh = Primary qHTS for Inhibitors of ATXN expression | HEK-293 ATXN2-luciferase reporter, luminescence, 24 h | Potency, µM (titrated, usually from 57 µM), for inactives: at the highest dose activity change, negative = inhibition, hits mostly inhibitors | hit rate 0.72% among 360,000 | AID 1745845, 2022; further: on the % scale 0 is the no-effect control and ±100 the full control effect; nearly all actives have a fitted effect of over 55% in size
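ATXN2-luciferase reporter cells (luciferase flanked by upstream and downstream ATXN2 gene portions) were treated 24 h at 37 °C with compounds at up to 57 uM. SteadyGlo luminescence gave expression; GF-AFC fluorescence gave viability.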
ATXN viability = Viability Counterscreen for Primary qHTS for Inhibitors of ATXN expression | hit rate 0.49% among 400,000 | S2 cells (HEK-293 line with an ATXN2-luciferase reporter) viability, CellTiter-Fluor protease fluorescence, 24 h | Potency, µM (doses to about 56.7 µM), most hits filed as cytotoxic; further: nearly all actives have a fitted effect of over 40% in size
HT1080 IDH1KD tx = qHTS for induction of synthetic lethality in tumor cells producing 2HG: qHTS for the HT-1080-IDH1KD cell line; Potency, µM (highest dose often 46.1 µM), without a hit: top-dose activity, negative = toxicity, usual class: cytotoxic; HT-1080 IDH1 knockdown viability, ATP luminescence, 48 h; AID 686971, 2013; hit rate 2% among 360,000;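 further: 0% = DMSO wells and -100% = cell-free medium wells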
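HT-1080-IDH1KD cells (IDH1 knocked down), 750/well in RPMI with 5% FBS, treated with compound 48 h at 37 degrees C. Viability by CellTiter-Glo luminescence, normalised to DMSO and no-cell wells; concentration-response curves classed.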
TGFb inhibitor = qHTS for Inhibitors of TGF-b; HepG2 CAGA-GFP TGF-b/SMAD3 reporter, GFP fluorescence, 18 h; TGF-beta stimulated, 500 pg/mL final; Potency, µM (doses to about 46.1 µM), for inactives: at the top dose activity, negative = inhibition, actives largely listed as inhibitors; hit rate 1.2% among 410,000; AID 588855, 2011; further: on the % scale 0 is the no-effect control and ±100 the full control effect; nearly all actives have a fitted effect of over 65% in size
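First, reporter cells (HEPG2 CAGA-GFP) rested 2 h at 37 degrees C. Next, compounds were pinned in and TGF-beta added to 500 pg/mL final. After 18 h, GFP was imaged per cell and summed per well.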
HepG2 viability = qHTS for Inhibitors of TGF-b: Cytotox Counterscreen; HepG2 CAGA-GFP viability, ATP luminescence, 18 h; hit rate 0.76% among 410,000; Potency, µM (titrated, usually from 46.1 µM), inactives show at the top dose activity change, negative = cytotoxicity, most hits filed as cytotoxic
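HepG2 CAGA-GFP cells (1000/well, DMEM with 1% FBS) received compound, then TGF-beta at 500 pg/mL final, and were incubated 18 hours at 37 degrees C. Viability was read by CellTiter-Glo luminescence. Media-only wells were set as complete cell-killing and DMSO as no toxicity.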
HT1080NT lethal = qHTS for induction of synthetic lethality in tumor cells producing 2HG: qHTS for the HT-1080-NT fibrosarcoma cell line; HT-1080-NT fibrosarcoma viability, CellTiter-Glo ATP luminescence, 48 h; Potency, µM (series often up to 46.1 µM), for inactives: top-dose activity, negative = less viability, actives largely listed as cytotoxic; hit rate 1.6% among 360,000; AID 686970, 2013;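 further: NT is the 2HG producing partner of a matched IDH1 knockdown line; 0% = DMSO-treated cells and -100% = media-only wells without cells; nearly all actives have a fitted effect of over 55% in size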
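750 cells/well, RPMI + 5% FBS; 2 h settle, compound pin-transfer, 48 h at 37 degrees C. CellTiter-Glo 10 min RT, luminescence. Normalized to DMSO and media-only wells.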
Active calls of the source: *; [ ] = another dose, or the depositor's remark. A selection: hits, their analogues and other compounds. The true share with any hit is near 3.8%. The call rests on the fitted dose curve; in most records, active means well fitted curve in the direction sought with a large enough effect; inconclusive means small, poorly fitted or top-dose-only effect, or another doubt; inactive means no such curve, though single readings can be large; an effect the other way counts as inactive or inconclusive. Potency means the concentration at half of the fitted maximal effect.

For Cc1ccccc1NC(=O)COc1ccccc1C(=O)Nc1ccccc1 the results were HT1080 IDH1KD tx -2.1% and HT1080NT lethal -0.3%.
`CCc1cc(/C=C/c2ccnc3ccccc23)ccc1N(C)C` gave TGFb inhibitor -3.1% and HepG2 viability -56.9%.
Nc1ncc(-c2ccccc2)c(-c2ccc(OCc3ccccc3)cc2O)n1 was read as ATXN2 expr inh -7.0%, ATXN viability inactive, HT1080 IDH1KD tx inconclusive, TGFb inhibitor inconclusive, HepG2 viability 17.8µM* and HT1080NT lethal inconclusive.
`CC(C)NC(=O)CSc1cn(CC(=O)N2CCCCCC2)c2ccccc12` gave TGFb inhibitor -10.5% and HepG2 viability -0.9%.
Screening Cc1noc(C)c1COC(=O)c1cccc(S(=O)(=O)N2CCCCCC2)c1 returned ATXN2 expr inh -19.3%, ATXN viability inactive, HT1080 IDH1KD tx 20.6µM*, TGFb inhibitor -0.5%, HepG2 viability -5.9% and HT1080NT lethal -10.4%.
`Cc1cc(C)cc(NC(=O)C2CCN(S(=O)(=O)c3cccc(-c4noc(C)n4)c3)CC2)c1` gave ATXN2 expr inh -21.9%, ATXN viability inactive, TGFb inhibitor inconclusive and HepG2 viability 0.3%.
For COc1ccc(CCN(C)CC(O)COc2c(C)ccc(C)c2C)cc1OC (stereo not drawn) the results were ATXN2 expr inh -25.3%, ATXN viability inactive, HT1080 IDH1KD tx -28.6%, TGFb inhibitor -12.5%, HepG2 viability -15.6% and HT1080NT lethal -22.2%.
For Cc1ccc(Cc2c(-c3ccc(F)cc3)nc3cc(C)ccn23)cc1 the results were ATXN2 expr inh -26.2%, ATXN viability 28.2µM*, HT1080 IDH1KD tx -27.2%, TGFb inhibitor inconclusive, HepG2 viability -37.4% and HT1080NT lethal -11.2%.
Screening CC(NC(=O)C1CCOCC1)c1nnc2n1CCN(Cc1ccc3ccccc3c1)CC2 (stereo not drawn) returned ATXN viability inactive.
Screening Cc1cc2nc(-c3cccnc3SCC(=O)NCc3ccco3)[nH]c2cc1C returned ATXN2 expr inh 15.2%, ATXN viability inactive, HT1080 IDH1KD tx 10µM*, TGFb inhibitor -1.4%, HepG2 viability -66.5% and HT1080NT lethal 10µM*.
For CCCC1CCc2c(sc(NC(=O)OCC)c2C#N)C1 (stereo not drawn) the results were ATXN2 expr inh -1.8%, ATXN viability inactive, HT1080 IDH1KD tx 18.4µM*, TGFb inhibitor 12.0%, HepG2 viability -9.7% and HT1080NT lethal inconclusive.
`CCCCn1c(=O)n(-c2cc(OC)ccc2OC)c(=O)c2c3c(sc21)CN(C(C)=O)CC3` gave ATXN2 expr inh 1.1%, ATXN viability inactive, TGFb inhibitor -13.2% and HepG2 viability -34.0%.
CCN1CCN(c2cc(-c3ccccc3)nc3cc(-c4cccc(F)c4)nn23)CC1 was read as ATXN2 expr inh inconclusive, HT1080 IDH1KD tx inconclusive, TGFb inhibitor inconclusive, HepG2 viability -116.2% and HT1080NT lethal 23.1µM*.
Screening COC(=O)c1ccc2c(c1)C(NC(C)=O)CCc1cc(OC)c(OC)c(OC)c1-2 (stereo not drawn) returned ATXN2 expr inh -9.0%, ATXN viability inconclusive, HT1080 IDH1KD tx inconclusive, TGFb inhibitor inconclusive, HepG2 viability -5.1% and HT1080NT lethal 0.0065µM*.
Screening CCc1nc2ccc(C(=O)NCCOc3ccc(OC)cc3)cn2c1N(CCC(C)C)CCN(C)C returned ATXN2 expr inh -65.9%, ATXN viability inactive, HT1080 IDH1KD tx 20.6µM*, TGFb inhibitor 10.4%, HepG2 viability -23.0% and HT1080NT lethal inconclusive.
For CC(=O)C(=Cc1ccc(-c2ccccc2)cc1)C(=O)c1ccccc1 the results were ATXN2 expr inh inconclusive, HT1080 IDH1KD tx 23.1µM* and HT1080NT lethal 14.6µM*.
For CC1(C)Cc2c(C#N)c(N)sc(=S)c2CS1 the results were ATXN2 expr inh -16.6%, ATXN viability inactive, HT1080 IDH1KD tx -0.2%, TGFb inhibitor -7.1%, HepG2 viability 3.55µM* and HT1080NT lethal 0.4%.
`O=C(C=Cc1ccc(CN(CCO)CCc2c[nH]c3ccccc23)cc1)NO` gave ATXN2 expr inh -51.7%.
Screening CCCC1(c2ccccc2)NC(=O)N(CC(=O)Nc2sc(-c3ccccc3)cc2C(=O)OCC)C1=O (stereo not drawn) returned ATXN2 expr inh -27.2%, ATXN viability inactive, HT1080 IDH1KD tx 11.6µM*, TGFb inhibitor -4.4%, HepG2 viability 1.8% and HT1080NT lethal 16.4µM*.
Screening O=C1C2C(c3ccccc3)CC=CC2C(c2ccc(C(F)(F)F)cc2)N1Cc1ccccc1 (stereo not drawn) returned TGFb inhibitor 12.6µM* and HepG2 viability -56.6%.
Cc1cc(NC(=O)CCCSc2nc(-c3ccco3)cc(C(F)(F)F)n2)no1 was read as ATXN2 expr inh -20.4%, ATXN viability inactive, HT1080 IDH1KD tx 2.1%, TGFb inhibitor -10.4%, HepG2 viability -6.0% and HT1080NT lethal 12.8%.
`CN(C)c1nc(-c2ccccc2)nc(-c2ccc(Cl)cc2)c1C#N` gave ATXN2 expr inh -9.7%, ATXN viability inconclusive, HT1080 IDH1KD tx 12.2%, TGFb inhibitor -1.6%, HepG2 viability 2.5% and HT1080NT lethal 0.0%.
Screening Cn1c(-c2ccncc2)nc2cc(C(=O)N3CCCC3c3nccs3)cc(NC(=O)C3CCC3)c21 (stereo not drawn) returned ATXN viability inactive.
COc1ccc2[nH]c(CN3CCC(CO)(CCOc4ccccc4)CC3)c(C)c2c1 was read as ATXN2 expr inh 51.7%, ATXN viability inactive, HT1080 IDH1KD tx 23.1µM*, TGFb inhibitor inconclusive, HepG2 viability -11.4% and HT1080NT lethal 14.6µM*.
`Cc1cccc(NC(=S)N=Nc2c(O)[nH]c3ccccc23)c1` gave ATXN2 expr inh inconclusive, ATXN viability inconclusive, HT1080 IDH1KD tx inconclusive, TGFb inhibitor inconclusive, HepG2 viability -28.4% and HT1080NT lethal inconclusive.
Screening CC(=O)[C@]1(O)Cc2c(O)c3c(c(O)c2[C@@H](O[C@H]2C[C@H](N)[C@@H](O)[C@H](C)O2)C1)C(=O)c1ccccc1C3=O returned ATXN2 expr inh 0.137µM*.

From PubChem BioAssay
